# Laboratory results taken from ChEMBL document CHEMBL1157539, “Thousands of chemical starting points for antimalarial lead identification” (Nature, 2010).
# The full ranking holds about 13,000 compounds; the median of “IFI” is about 4, and the highest 2% start at about 17. The full list was thinned out, with the highest values kept by preference.
# Assay: GSK_TCMDC: Inhibition Frequency Index (IFI). The number of non-kinase HTS assays where a compound showed > 50 % inhibition, expressed as a percentage of the number of such assays in which the compound was tested
# Format: functional
row,Structure (SMILES),IFI [%]
1,COc1ccc(CC2(c3ccc(F)cc3)N=C(N)N(CCCc3ccc(F)c(F)c3)C2=O)cc1 (stereo not drawn),20
2,COc1cccc(NC(=O)Nc2ccc(-c3oc(C(=O)NCC(c4ccccc4)N(C)C)cc3-c3ccncc3)cc2)c1 (stereo not drawn),6.85
3,CCOC(=O)c1c(-c2ccccc2)nc2c(sc3ccccc32)c1O,1.48
4,COc1ccc(-c2ccccc2CNc2nc(NCCc3ccc(O)cc3)nc(N3CCNCC3)n2)cc1,13.4
5,C/C=C/COc1ccc2ccccc2c1CNCCCCCCCCNCc1c(OC/C=C/C)ccc2ccccc12,16.6
6,Oc1ccc(CCNc2nc(NCc3ccccc3-c3ccc(C(F)(F)F)cc3)nc(N3CCNCC3)n2)cc1,13.1
7,COc1ccc(-c2csc(C(=O)NC3CCC(N4CCC(c5ccccc5C)CC4)CC3)c2)cc1 (stereo not drawn),14
8,Cc1c(C)c2c(c(C)c1O)CC[C@](C)(C(=O)N1CCC(CCN3CCC(c4c[nH]c5ccccc45)CC3)CC1)O2,5.88
9,CCOc1ccc2[nH]c(C)cc(=NN=Cc3ccccc3)c2c1,1.53
10,Fc1ccccc1C=NNc1ccnc2cc(Cl)ccc12,1.48
11,CN(C)c1nc(NCc2ccccc2)nc(N/N=C/c2cc([N+](=O)[O-])ccc2O)n1,6.16
12,OC(CNc1ccnc(Nc2cccc(CCN3CCOCC3)c2)n1)c1ccccc1 (stereo not drawn),9.28
13,CCN1CCC(N(Cc2ccc(-c3ccc(C(F)(F)F)cc3)cc2)C(=O)Cn2c(CCc3cccc(F)c3F)cc(=O)c3c2CCC3)CC1,4.96
14,Oc1ccc(CCNc2nc(NCCCOc3ccccc3-c3ccc(C(F)(F)F)cc3)nc(N3CCNCC3)n2)cc1,17.2
15,COc1cc(NCCCCNc2ccc(Cl)c(Cl)c2)nc2ccccc12,26.5
16,OCC1CCN(Cc2cccc(-c3ccc(-c4nc5cc(C(F)(F)F)ccc5[nH]4)s3)c2)CC1,2
17,O=C(Nc1cccc(-c2cccc(-c3nc4cc(C(F)(F)F)ccc4[nH]3)c2)c1)c1cccnc1,4.59
18,CCCCN(CCCC)CCCN(CCCN(CCCC)CCCC)c1cc(C)nc(Nc2ccc3cc(Br)ccc3c2)n1,15.2
19,c1ccc(Oc2ccc(Nc3ccnc(Nc4ccc(CN5CCOCC5)cc4)n3)cc2)cc1,20.2
20,CN(C)Cc1cccc(-c2cc3c(-c4cnn(C)c4)c(Cl)cnc3[nH]2)c1,22.2
21,Cc1cc(-c2cccc(CNC3CCN(C)CC3)c2)ccc1S(=O)(=O)NC1CCC1,7.48
22,Fc1ccc(C=NNc2nc3ccccc3[nH]2)cc1,1.42
23,COc1ccccc1-n1ccnc1SCC(=O)Nc1cccc(C(F)(F)F)c1,5.93
24,Cc1cc(Nc2ccncc2)n2nc(C)c(-c3ccc(Cl)cc3)c2n1,1.69
25,COc1cc(F)c2nccc([C@@H](O)CN3CCC(NCc4cc5c(cc4F)OCCO5)CC3)c2c1,1.59

row,Structure (SMILES),IFI [%]
1,Cc1cc(N[C@@H](Cc2ccccc2)C(=O)NCCOc2ccccc2)nc(NCCc2ccccc2)n1,16.3
2,CCCCCCC1(C)N=C(N)N=C(N)C1c1ccc(Cl)c(Cl)c1 (stereo not drawn),2.78
3,CCCC(C(=O)OCCNC)(c1ccccc1)c1ccccc1,3.6
4,CC(C)(C)c1ccc(OCCCON2C(N)=NC(N)=NC2(C)C)cc1,18.1
5,OC(CNc1ccnc(Nc2ccccc2)n1)c1ccc(C(F)(F)F)cc1 (stereo not drawn),8.08
6,Oc1ccc(CCNc2nc(NCCCOc3ccccc3-c3cccc(C(F)(F)F)c3)nc(N3CCNCC3)n2)cc1,10.5
7,Nc1nc(N)c2cc(C(F)(F)F)ccc2n1,1.65
8,O=c1[nH]ccc2nc(N[C@@H]3CCCNC3)nc(Nc3ccc(S(=O)(=O)N4CCOCC4)cc3)c12,0
9,COc1ccc(CNc2ncnc3c2[nH]c2ccc(F)cc23)cc1,17.2
10,CCCNCc1ccc(-c2ccc(CN(CC3CCCO3)C(=O)C3CC(=O)c4ccccc43)cc2)nc1 (stereo not drawn),1.41
11,CCn1c(-c2nonc2N)nc2c(-c3cccc(NC(=O)Nc4cccc(OC)c4)c3)ncc(OCCCN)c21,15.6
12,CC(C)(C)N1CCC(N(Cc2ccc(-c3ccc(C(F)(F)F)cc3)cc2)C(=O)Cn2c(CCc3cccc(F)c3F)nc(=O)c3cccnc32)CC1,16.7
13,CN1CCCC(CN2CCN(Cc3cccc(-c4ccc(-c5nc6ccccc6[nH]5)s4)c3)CC2)C1 (stereo not drawn),5.63
14,CN(c1ccccc1)c1ccnc(NC(=N)Nc2ccc(Cl)cc2)n1,18.4
15,Cc1ccccc1Cc1cccc(/N=C(\N)Nc2ccc(Cl)cc2)n1,31.2
16,Cc1cc(N[C@@H](Cc2ccccc2)C(=O)NCc2cccc(F)c2)nc(NCCc2cccs2)n1,12.8
17,CCCCC(NCC)c1ccc(OCCOc2ccc(C(CCCC)NCC)cc2)cc1 (stereo not drawn),8.82
18,O=C(Nc1ccc(Cl)cc1)c1cccc2nc(C(F)(F)F)[nH]c12,21.3
19,Oc1c(C(Nc2nc3ccccc3s2)c2ccc(OC(F)F)cc2)ccc2cccnc12 (stereo not drawn),9.4
20,Cc1cc(SC(C)(C)C)cc2c(Cl)c(C(N)=O)cnc12,32.5
21,COc1ccc(CCN(C)CCCN2CCC(NC(=O)c3cccc4c(=O)c5ccccc5[nH]c34)CC2)cc1OC,5.76
22,O=C(Nc1ccc([N+](=O)[O-])cc1Cl)c1cc(Br)cc(Cc2ccccc2)c1O,16.2
23,CCN1CCC(N(Cc2ccc(-c3ccc(C(F)(F)F)cc3)cc2)C(=O)Cn2c(SCc3cccc(F)c3F)cc(=O)c3ccccc32)C1 (stereo not drawn),7.14
24,N=C(N)Nc1nc(-c2cccc(NC(=O)NCc3ccc(OC(F)(F)F)cc3)c2)cs1,3.79
25,CN(C)CCOc1ccc2c(=O)cc(CCc3cccc(F)c3F)n(CC(=O)N(C)Cc3ccc(-c4ccc(C(F)(F)F)cc4)cc3)c2c1,2.92

row,Structure (SMILES),IFI [%]
1,Nc1c2ccccc2nc2ccc(Cl)cc12,9.03
2,Cc1c(CN2CCCCC2)cccc1OCCCNc1nc(NCCc2ccc(O)cc2)nc(N2CCNCC2)n1,7.58
3,O=C(NCCCCN1CCC(c2ccc3c(c2OCCCO)CCCC3)CC1)c1ccc(-c2ccc(C(F)(F)F)cc2)c(CO)c1,10.1
4,CCCCCC(NCCCC)c1ccc(OCCOc2ccc(C(CCCCC)NCCCC)cc2)cc1 (stereo not drawn),16.3
5,Cc1cc(N[C@@H](Cc2ccccc2)C(=O)NCc2cccc(F)c2)nc(NCC2CCCCC2)n1,27.9
6,O=[N+]([O-])c1cccc(C(Nc2ccccn2)c2ccc3cccnc3c2O)c1 (stereo not drawn),8.74
7,Cc1ccc(F)cc1-c1cc(N2CCCN(C(=O)c3ccc(Br)o3)CC2)ncn1,0
8,Cc1ccc(CN2CCCN(Cc3cccc(NC(=O)c4cc5ccccc5s4)c3)CC2)cc1,10.2
9,CCOC(=O)c1ccc(NC(=O)Nc2ccc(-c3cccc(-c4nc5cc(F)ccc5[nH]4)c3)cc2)cc1,4.95
10,Cc1ccccc1CN1CCCN(Cc2ccc(C(=O)Nc3ccc(Cl)cc3)cc2)CC1,10.2
11,CCOc1ccc2ccccc2c1CNCCCCCCNCc1c(OCC)ccc2ccccc12,13
12,CC1(C)NC(N)=NC(=N)N1OCCOc1cccc(C(F)(F)F)c1,3.7
13,Oc1ccc(CCNc2nc(NCc3ccccc3-c3ccc(C(F)(F)F)cc3)nc(N3CCCNCC3)n2)cc1,14.9
14,N=C(/N=C(/NCCCCCCN/C(=N\C(=N)Nc1ccc(Cl)cc1)N1CCCCC1)N1CCCCC1)Nc1ccc(Cl)cc1,10.9
15,O=C(Nc1ccc(C(F)(F)F)cc1)Nc1cccc([N+](=O)[O-])c1,19.1
16,Cc1nc(-c2cccc(Nc3nccc(NCC(O)c4cccc(C(F)(F)F)c4)n3)c2)cs1 (stereo not drawn),11
17,CC[C@H](C)CNCc1ccc(OCc2cccc(COc3ccc(CNC[C@@H](C)CC)cc3I)c2)c(I)c1,15.3
18,Cc1nc(-c2cccc(Nc3nccc(NCC(O)c4ccccc4C(F)(F)F)n3)c2)cs1 (stereo not drawn),22.8
19,CC(C)(C(=O)Nc1ccc(N2CCC3(CCCN(CC4CC4)C3)CC2)c(Cl)c1)c1cccc(C(F)(F)F)c1,6.67
20,Cc1ccc(NC(=O)Nc2cccc(Cl)c2)cc1-c1ccc(C(=O)Nc2ccncc2)cc1,25.4
21,CCCc1cc(C(C)=O)ccc1OCCCON1C(=N)N=C(N)NC1(C)C,3.68
22,O=C(Nc1cccc(F)c1)N[C@H]1CCN(CCCCCNC(=O)C2CC2c2ccc(Cl)c(Cl)c2)C1 (stereo partly drawn),19.4
23,NS(=O)(=O)c1cccc(-c2ccc3nccc(-c4cccc(S(N)(=O)=O)c4)c3c2)c1,0
24,Cc1[nH]c(C)c(-c2ccc(OCc3ccc(F)cc3)nc2)c(=O)c1Br,3.57
25,CCOC(=O)c1cc2c(CCN3C(=O)c4ccccc4C3=O)cn(C)c2cc1-c1ccncc1,30.4

row,Structure (SMILES),IFI [%]
1,Cc1ccc2[nH]c(NC#N)nc2c1,0
2,CC(C)CCCC(C)(C)NC[C@@H](O)[C@H](Cc1ccccc1)NC(=O)c1cccc(OCC2CC2)c1,18.6
3,Cc1cccc2nc(-c3ccc(-c4ccc(CN5CC(C)OC(C)C5)cc4)cc3)[nH]c12 (stereo not drawn),6.94
4,C[C@H]1CN(Cc2ccc(-c3cccc(CNC(=O)c4cccc(C(=O)c5ccc(Cl)c(Cl)c5)c4)c3)s2)CCN1,16.2
5,Cc1c(Cn2nc(Cl)c(N3CCNCC3)cc2=O)cccc1NC(=O)Nc1ccc(-c2ccccc2)cc1,10.8
6,Nc1cc(/C=C/c2ccc([N+](=O)[O-])o2)nc2ccccc12,16.7
7,Cc1cc2cc(-c3ccc(CN)cc3)ccc2nc1N,3.88
8,CCN(CCCN1CCCCC1)c1cc(C)nc(Nc2ccc(Cl)cc2C)n1,5
9,Cc1cccc(-c2nn(-c3ccccc3)c3[nH]c(=O)c(CN4CCSCC4)cc23)c1,1.82
10,Cc1cccc(N2CCN(C3CCC(NC(=O)c4cc5ccccc5[nH]4)CC3)CC2)c1C (stereo not drawn),22.9
11,COc1ccccc1CNc1ccnc(NCCc2cccc(C(F)(F)F)c2)n1,16
12,COc1cccc(OC)c1CN1CCC(N(C)CCCCCCCCCN2CCC(OC(=O)Nc3ccccc3-c3ccccc3)CC2)CC1,17.3
13,COc1ccccc1/C=C/C(=O)NC1CCC(CCN2CCc3ccc(-c4cc(C)no4)cc3CC2)CC1 (stereo not drawn),3.88
14,COc1ccc(Cc2nc(/N=C(\N)Nc3ccccc3)ccc2OC)cc1,22.6
15,CCCCc1ccc2ncc(C(=O)OCC)c(O)c2c1,0.78
16,CC(C)Oc1cc(-c2ccc(S(C)(=O)=O)cc2)nc(N(Cc2cccc(F)c2F)Cc2cccc(F)c2F)n1,0
17,O=C(Nc1ccc(F)c(C(F)(F)F)c1)N[C@H]1CCN(CCCCCNC(=O)C2CC2c2ccc(Cl)c(Cl)c2)C1 (stereo partly drawn),15.9
18,CN(C)c1ccc(CN2CCC(CNC(=O)c3cc(-c4cccc(F)c4)cs3)C2)cc1 (stereo not drawn),6.12
19,CS(=O)(=O)NCCCNCc1ccc(-c2ccc(-c3nc4cc(C(F)(F)F)ccc4[nH]3)s2)cc1,4.95
20,COc1ccc2c(c1CNCCCCCCNCc1c(OC)ccc3c1CCCC3)CCCC2,11.9
21,O=C(Nc1ccc(SC(F)(F)F)cc1)Nc1ccc(Cl)c(Cl)c1,18.7
22,CN1CCN(CC2(Nc3nccc(NCc4ccc(Cl)cc4Cl)n3)CCCCC2)CC1,35.7
23,C#CCCOc1ccc2ccccc2c1CNCCCCCCNCc1c(OCCC#C)ccc2ccccc12,12.8
